# Legend:
# Experiment in all cases: DAPPL (digital affinity profiling via proximity ligation, sequencing); 10 mM Tris-HCl pH 7.5, 50 mM NaCl, 1 mM DTT, 4% glycerol, room temperature, 30 min; GST-TFs on glutathione beads, 16-mer random dsDNA library, 0.1% formaldehyde crosslink after washing; high values mean tight binding
# HSF1 = HSF1 (Homo sapiens, UniProt Q00613 1-529); settings: protein: recombinant; tags: N-terminal GST; chain copies: 3; dsDNA, one strand shown
# Summary of the method: (§1)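 GST fusions of human transcription factors were expressed in yeast and captured with glutathione beads. Once given DNA barcodes and pooled alongside a tag-only sample, they were incubated for 30 min at room temperature with 200 nmole of a random double-stranded 16-mer DNA library in Tris/NaCl/DTT/glycerol buffer, then washed, crosslinked (0.1% formaldehyde), proximity-ligated, PCR-amplified and sequenced on an Illumina NextSeq500. The binding signal of each hexamer is its read frequency for a factor divided by its frequency for the tag-only sample.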
# GABPA = biological target: T1, GABPA (Homo sapiens, UniProt Q06546 1-454); settings: protein: recombinant; tags: N-terminal GST; dsDNA, one strand shown
# T1 sequence: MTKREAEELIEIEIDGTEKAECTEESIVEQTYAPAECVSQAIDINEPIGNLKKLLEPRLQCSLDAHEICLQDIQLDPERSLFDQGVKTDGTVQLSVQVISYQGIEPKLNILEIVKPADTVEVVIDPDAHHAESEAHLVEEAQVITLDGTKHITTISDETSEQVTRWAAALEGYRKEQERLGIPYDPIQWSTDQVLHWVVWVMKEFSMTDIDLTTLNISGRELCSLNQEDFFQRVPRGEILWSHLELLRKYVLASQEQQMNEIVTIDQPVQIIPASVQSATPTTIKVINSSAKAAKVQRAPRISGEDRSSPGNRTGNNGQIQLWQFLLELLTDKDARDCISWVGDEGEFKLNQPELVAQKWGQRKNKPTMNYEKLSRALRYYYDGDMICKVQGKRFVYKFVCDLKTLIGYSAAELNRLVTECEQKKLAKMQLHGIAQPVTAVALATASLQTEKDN
# Summary of the method: as §1
# ELF1 = ELF1 (Homo sapiens, UniProt P32519 1-619); settings: protein: recombinant; tags: N-terminal GST; dsDNA, one strand shown
# Chain of ELF1 (P32519 whole entry): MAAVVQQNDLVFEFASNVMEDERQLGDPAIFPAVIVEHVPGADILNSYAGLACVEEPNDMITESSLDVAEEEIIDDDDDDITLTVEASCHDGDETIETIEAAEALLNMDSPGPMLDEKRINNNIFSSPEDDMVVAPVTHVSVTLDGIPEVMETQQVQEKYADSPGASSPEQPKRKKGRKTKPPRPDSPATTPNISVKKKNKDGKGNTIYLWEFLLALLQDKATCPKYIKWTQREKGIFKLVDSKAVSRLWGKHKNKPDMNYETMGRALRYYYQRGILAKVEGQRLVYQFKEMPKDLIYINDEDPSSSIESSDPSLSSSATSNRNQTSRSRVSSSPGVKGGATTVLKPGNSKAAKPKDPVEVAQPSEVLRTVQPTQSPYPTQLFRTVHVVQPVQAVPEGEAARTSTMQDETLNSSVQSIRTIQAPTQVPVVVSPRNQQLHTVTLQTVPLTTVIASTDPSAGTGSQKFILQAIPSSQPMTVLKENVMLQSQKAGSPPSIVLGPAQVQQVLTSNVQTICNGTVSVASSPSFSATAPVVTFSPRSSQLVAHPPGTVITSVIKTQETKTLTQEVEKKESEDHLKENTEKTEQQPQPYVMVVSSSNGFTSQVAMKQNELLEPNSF
# Summary of the method: as §1
# SPIB = SPIB (Homo sapiens, UniProt Q01892 1-262); settings: protein: recombinant; tags: N-terminal GST; dsDNA, one strand shown
# Chain of SPIB (Q01892 whole entry): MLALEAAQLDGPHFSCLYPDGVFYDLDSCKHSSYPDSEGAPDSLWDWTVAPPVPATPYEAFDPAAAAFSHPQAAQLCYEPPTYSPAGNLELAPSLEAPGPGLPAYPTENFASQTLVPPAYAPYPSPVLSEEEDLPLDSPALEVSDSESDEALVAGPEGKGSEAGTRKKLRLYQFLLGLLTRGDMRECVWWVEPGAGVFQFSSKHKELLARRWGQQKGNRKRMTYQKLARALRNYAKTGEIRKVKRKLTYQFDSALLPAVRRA
# Summary of the method: as §1
# SPIC = biological target: T2, SPIC (Homo sapiens, UniProt Q8N5J4 1-248); settings: protein: recombinant; tags: N-terminal GST; dsDNA, one strand shown
# T2 sequence: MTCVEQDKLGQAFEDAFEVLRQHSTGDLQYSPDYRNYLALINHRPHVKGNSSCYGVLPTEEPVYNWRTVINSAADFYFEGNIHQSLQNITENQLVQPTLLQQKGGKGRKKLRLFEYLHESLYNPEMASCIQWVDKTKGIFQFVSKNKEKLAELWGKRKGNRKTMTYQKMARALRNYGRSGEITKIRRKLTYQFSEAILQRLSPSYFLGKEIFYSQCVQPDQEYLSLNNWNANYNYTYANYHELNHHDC
# Summary of the method: as §1
# ELF4 = ELF4 (Homo sapiens, UniProt Q99607 1-663); settings: protein: recombinant; tags: N-terminal GST; dsDNA, one strand shown
# Chain of ELF4 (Q99607 whole entry): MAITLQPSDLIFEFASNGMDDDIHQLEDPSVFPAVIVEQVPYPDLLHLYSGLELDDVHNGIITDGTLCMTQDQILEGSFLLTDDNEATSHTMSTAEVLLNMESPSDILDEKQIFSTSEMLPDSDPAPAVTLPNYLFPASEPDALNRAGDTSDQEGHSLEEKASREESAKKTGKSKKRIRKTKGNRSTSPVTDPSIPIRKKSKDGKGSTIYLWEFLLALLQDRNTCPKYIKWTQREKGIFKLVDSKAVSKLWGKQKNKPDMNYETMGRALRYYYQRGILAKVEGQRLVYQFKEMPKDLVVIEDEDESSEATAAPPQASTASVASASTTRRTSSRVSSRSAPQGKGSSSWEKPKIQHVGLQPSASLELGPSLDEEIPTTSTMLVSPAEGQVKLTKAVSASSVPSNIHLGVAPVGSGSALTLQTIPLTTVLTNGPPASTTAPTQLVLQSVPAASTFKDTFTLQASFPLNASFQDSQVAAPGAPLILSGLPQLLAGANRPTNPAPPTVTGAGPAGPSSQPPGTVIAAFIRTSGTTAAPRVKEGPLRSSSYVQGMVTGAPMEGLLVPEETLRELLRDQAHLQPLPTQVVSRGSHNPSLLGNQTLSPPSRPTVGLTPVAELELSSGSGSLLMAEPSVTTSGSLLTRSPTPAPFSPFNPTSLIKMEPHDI
# Summary of the method: as §1
# ELF3 = biological target: T3, ELF3 (Homo sapiens, UniProt P78545 1-371); settings: protein: recombinant; tags: N-terminal GST; dsDNA, one strand shown
# T3 sequence: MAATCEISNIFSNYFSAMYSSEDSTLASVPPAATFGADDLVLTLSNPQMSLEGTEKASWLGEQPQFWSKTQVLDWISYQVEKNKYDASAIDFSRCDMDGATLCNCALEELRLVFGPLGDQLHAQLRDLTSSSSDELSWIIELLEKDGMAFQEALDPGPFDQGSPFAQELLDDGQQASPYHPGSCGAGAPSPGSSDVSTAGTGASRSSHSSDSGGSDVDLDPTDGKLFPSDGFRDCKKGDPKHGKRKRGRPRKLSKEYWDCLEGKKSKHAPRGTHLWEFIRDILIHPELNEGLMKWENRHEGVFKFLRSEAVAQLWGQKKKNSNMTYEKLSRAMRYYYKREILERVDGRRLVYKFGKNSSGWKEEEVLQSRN
# Summary of the method: as §1
# CRX = CRX (Homo sapiens, UniProt O43186 1-299); settings: protein: recombinant; tags: N-terminal GST; dsDNA, one strand shown
# Chain of CRX (O43186 whole entry): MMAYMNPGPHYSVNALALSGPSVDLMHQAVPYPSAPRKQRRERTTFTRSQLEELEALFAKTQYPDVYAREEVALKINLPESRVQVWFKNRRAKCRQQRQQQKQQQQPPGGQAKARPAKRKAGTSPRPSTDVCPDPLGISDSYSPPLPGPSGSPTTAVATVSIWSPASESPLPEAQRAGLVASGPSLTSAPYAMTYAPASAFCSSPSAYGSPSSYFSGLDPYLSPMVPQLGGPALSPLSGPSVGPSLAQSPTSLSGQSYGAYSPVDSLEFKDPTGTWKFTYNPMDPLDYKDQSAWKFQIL
# Summary of the method: as §1
# ERF = biological target: T4, ERF (Homo sapiens, UniProt P50548 1-548); settings: protein: recombinant; tags: N-terminal GST; dsDNA, one strand shown
# T4 sequence: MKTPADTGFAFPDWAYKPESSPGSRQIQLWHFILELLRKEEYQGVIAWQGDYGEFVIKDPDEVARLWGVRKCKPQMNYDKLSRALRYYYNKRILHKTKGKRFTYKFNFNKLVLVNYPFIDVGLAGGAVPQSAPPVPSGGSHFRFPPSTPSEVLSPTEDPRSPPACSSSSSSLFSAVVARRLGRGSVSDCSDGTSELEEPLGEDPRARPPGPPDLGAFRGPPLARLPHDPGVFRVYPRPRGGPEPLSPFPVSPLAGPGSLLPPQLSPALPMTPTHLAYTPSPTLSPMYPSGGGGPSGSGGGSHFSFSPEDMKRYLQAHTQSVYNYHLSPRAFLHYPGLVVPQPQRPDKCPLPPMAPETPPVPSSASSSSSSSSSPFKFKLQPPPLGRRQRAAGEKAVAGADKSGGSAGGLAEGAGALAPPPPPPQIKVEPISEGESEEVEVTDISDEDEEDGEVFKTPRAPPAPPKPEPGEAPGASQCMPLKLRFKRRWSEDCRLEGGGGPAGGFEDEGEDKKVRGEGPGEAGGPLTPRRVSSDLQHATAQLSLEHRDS
# Summary of the method: as §1
# ETV3L = biological target: T5, ETV3L (Homo sapiens, UniProt Q6ZN32 1-361); settings: protein: recombinant; tags: N-terminal GST; dsDNA, one strand shown
# T5 sequence: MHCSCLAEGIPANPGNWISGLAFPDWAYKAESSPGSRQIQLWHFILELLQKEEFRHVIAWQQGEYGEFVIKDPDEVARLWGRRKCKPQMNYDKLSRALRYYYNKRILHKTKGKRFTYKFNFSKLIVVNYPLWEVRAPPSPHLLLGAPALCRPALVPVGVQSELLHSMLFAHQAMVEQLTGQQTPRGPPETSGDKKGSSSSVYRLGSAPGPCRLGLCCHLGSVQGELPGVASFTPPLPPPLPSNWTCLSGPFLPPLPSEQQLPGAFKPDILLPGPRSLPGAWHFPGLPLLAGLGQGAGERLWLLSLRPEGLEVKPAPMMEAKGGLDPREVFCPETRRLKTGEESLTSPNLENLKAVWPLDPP
# Summary of the method: as §1
# ETS2 = biological target: T6, ETS2 (Homo sapiens, UniProt P15036 1-469); settings: protein: recombinant; tags: N-terminal GST; dsDNA, one strand shown
# T6 sequence: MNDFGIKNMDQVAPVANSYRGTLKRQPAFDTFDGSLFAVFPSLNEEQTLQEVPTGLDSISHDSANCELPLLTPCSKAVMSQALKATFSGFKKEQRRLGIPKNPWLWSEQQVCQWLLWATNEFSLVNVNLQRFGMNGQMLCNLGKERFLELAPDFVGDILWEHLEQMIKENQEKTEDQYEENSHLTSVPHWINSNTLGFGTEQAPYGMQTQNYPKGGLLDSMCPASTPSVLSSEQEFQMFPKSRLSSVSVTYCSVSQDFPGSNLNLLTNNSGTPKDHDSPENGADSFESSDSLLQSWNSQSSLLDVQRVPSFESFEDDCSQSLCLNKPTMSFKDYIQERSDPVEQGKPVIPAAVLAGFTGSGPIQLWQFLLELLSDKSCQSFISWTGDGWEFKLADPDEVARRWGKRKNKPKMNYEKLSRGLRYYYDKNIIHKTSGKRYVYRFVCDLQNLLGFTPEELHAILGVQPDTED
# Summary of the method: as §1
# SPDEF = biological target: T7, SPDEF (Homo sapiens, UniProt O95238 1-335); settings: protein: recombinant; tags: N-terminal GST; dsDNA, one strand shown
# T7 sequence: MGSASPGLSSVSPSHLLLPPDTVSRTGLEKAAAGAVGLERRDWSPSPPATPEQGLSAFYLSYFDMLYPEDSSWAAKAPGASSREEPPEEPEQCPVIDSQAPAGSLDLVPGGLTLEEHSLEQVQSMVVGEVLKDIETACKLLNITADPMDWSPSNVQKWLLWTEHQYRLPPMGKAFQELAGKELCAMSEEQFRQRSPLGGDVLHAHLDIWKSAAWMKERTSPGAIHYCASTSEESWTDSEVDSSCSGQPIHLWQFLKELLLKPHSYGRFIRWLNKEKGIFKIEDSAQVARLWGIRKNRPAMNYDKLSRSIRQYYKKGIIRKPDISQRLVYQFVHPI
# Summary of the method: as §1
# ETV7 = biological target: T8, ETV7 (Homo sapiens, UniProt Q9Y603 1-341); settings: protein: recombinant; tags: N-terminal GST; dsDNA, one strand shown
# T8 sequence: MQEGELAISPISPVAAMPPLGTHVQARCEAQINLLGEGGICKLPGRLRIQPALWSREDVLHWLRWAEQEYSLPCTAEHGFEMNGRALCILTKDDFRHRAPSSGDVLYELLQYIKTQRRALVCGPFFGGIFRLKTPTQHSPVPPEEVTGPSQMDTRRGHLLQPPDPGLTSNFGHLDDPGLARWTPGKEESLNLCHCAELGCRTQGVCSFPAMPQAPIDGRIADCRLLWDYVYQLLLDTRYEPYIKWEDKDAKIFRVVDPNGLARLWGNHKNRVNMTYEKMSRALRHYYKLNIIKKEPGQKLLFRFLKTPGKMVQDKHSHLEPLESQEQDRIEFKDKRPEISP
# Summary of the method: as §1
# ETV3 = biological target: T9, ETV3 (Homo sapiens, UniProt P41162-2 1-143); settings: protein: recombinant; tags: N-terminal GST; dsDNA, one strand shown
# T9 sequence: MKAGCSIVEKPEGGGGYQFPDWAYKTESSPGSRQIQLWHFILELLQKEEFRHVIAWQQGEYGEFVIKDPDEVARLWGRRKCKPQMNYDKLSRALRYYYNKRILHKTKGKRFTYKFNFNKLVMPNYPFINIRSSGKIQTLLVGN
# Summary of the method: as §1
# ETV6 = ETV6 (Homo sapiens, UniProt P41212 1-452); settings: protein: recombinant; tags: N-terminal GST; dsDNA, one strand shown
# Chain of ETV6 (P41212 whole entry): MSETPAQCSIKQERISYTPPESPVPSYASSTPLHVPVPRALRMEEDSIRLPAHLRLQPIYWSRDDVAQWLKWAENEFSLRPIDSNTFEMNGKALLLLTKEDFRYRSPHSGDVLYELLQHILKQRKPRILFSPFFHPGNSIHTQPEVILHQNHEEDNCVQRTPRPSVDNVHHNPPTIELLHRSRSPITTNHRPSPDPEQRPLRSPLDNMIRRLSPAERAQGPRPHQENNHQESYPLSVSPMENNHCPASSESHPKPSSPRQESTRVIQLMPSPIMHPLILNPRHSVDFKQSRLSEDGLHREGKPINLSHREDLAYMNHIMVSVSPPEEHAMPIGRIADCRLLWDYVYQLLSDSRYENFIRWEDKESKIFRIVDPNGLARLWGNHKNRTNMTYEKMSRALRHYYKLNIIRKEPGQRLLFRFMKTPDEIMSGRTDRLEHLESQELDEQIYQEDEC
# Summary of the method: as §1
# Chain of HSF1 (Q00613 whole entry, the tested form may be a part): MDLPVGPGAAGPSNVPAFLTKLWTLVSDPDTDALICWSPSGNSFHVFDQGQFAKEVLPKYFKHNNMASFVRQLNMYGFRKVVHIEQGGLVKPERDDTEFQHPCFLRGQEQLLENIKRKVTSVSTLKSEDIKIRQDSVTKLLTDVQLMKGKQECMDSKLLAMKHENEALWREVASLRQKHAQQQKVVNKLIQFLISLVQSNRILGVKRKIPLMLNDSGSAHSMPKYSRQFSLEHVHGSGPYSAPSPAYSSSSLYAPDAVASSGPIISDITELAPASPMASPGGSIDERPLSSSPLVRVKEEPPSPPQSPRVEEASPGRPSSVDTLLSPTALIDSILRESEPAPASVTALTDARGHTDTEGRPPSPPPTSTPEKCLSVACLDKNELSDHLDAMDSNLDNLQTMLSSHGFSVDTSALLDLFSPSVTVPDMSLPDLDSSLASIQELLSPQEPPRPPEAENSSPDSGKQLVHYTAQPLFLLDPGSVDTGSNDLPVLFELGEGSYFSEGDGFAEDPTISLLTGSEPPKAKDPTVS
sequence,measurement,setting,value
GGGAAT,binding signal,HSF1,"1.09 fold enrichment (6-mer frequency, TF over GST control)"
GAGAAA,binding signal,HSF1,"1.49 fold enrichment (6-mer frequency, TF over GST control)"
TCGCGA,binding signal,HSF1,"1.59 fold enrichment (6-mer frequency, TF over GST control)"
GCTTAA,binding signal,GABPA,"1.14 fold enrichment (6-mer frequency, TF over GST control)"
same,binding signal,ELF1,"1.11 fold enrichment (6-mer frequency, TF over GST control)"
same,binding signal,SPIB,"1.09 fold enrichment (6-mer frequency, TF over GST control)"
same,binding signal,HSF1,"1.86 fold enrichment (6-mer frequency, TF over GST control)"
same,binding signal,SPIC,"1 fold enrichment (6-mer frequency, TF over GST control)"
same,binding signal,ELF4,"1.02 fold enrichment (6-mer frequency, TF over GST control)"
same,binding signal,ELF3,"1.02 fold enrichment (6-mer frequency, TF over GST control)"
same,binding signal,CRX,"3.04 fold enrichment (6-mer frequency, TF over GST control)"
same,binding signal,ERF,"1.03 fold enrichment (6-mer frequency, TF over GST control)"
same,binding signal,ETV3L,"1.05 fold enrichment (6-mer frequency, TF over GST control)"
same,binding signal,ETS2,"1.08 fold enrichment (6-mer frequency, TF over GST control)"
same,binding signal,SPDEF,"1.06 fold enrichment (6-mer frequency, TF over GST control)"
same,binding signal,ETV7,"1.06 fold enrichment (6-mer frequency, TF over GST control)"
same,binding signal,ETV3,"1.13 fold enrichment (6-mer frequency, TF over GST control)"
same,binding signal,ETV6,"1.05 fold enrichment (6-mer frequency, TF over GST control)"

# Source: article PMC7862700, “An all-to-all approach to the identification of sequence-specific readers for epigenetic DNA modifications on cytosine”
